Assay [1] in a line: NCI Yeast Anticancer Drug Screen. Data for the rad50 strain (AID 155).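 Note: 0% = growth of vehicle-only cultures of the same strain.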 To be noted: S. cerevisiae rad50 strain growth inhibition; at 50.0 µM; active compounds read high. Summed up:
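Readout: growth inhibition relative to vehicle-treated cultures. Compound exposure was carried out in a genetically defined yeast strain deficient in DNA damage repair.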

Assay [2] is described as follows: NCI Yeast Anticancer Drug Screen. Data for the mec2-1 strain (AID 157). To be noted: S. cerevisiae mec2-1 strain, at 50.0 µM, active compounds read high. Summed up:
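Cells of the genetically defined mec2-1 yeast strain are incubated with test compound. Inhibition of growth is calculated against vehicle-treated controls.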

Assay [3] in a line: NCI Yeast Anticancer Drug Screen. Data for the sgs1 mgt1 strain (AID 161).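 Note: 0% = growth of cultures given vehicle only.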 To be noted: S. cerevisiae sgs1 mgt1 strain, at 50.0 µM, active compounds read high. Summed up:
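Genetically altered yeast, compound exposure, growth inhibition relative to vehicle.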

The nature of assay [4]: NCI Yeast Anticancer Drug Screen. Data for the cln2 rad14 strain (AID 165).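 Note: 0% = growth equal to vehicle treated cultures.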 To be noted: S. cerevisiae cln2 rad14 strain, at 50.0 µM, active compounds read high. Put shortly:
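The screen exposed genetically defined yeast (cln2 rad14) to test compounds and scored growth inhibition relative to vehicle-treated controls.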

Assay [5] can be described thus: NCI Yeast Anticancer Drug Screen. Data for the bub3 strain (AID 167). To be noted: S. cerevisiae bub3 mutant strain, at 50.0 µM, active compounds read high. Summed up:
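Readout: yeast growth inhibition, expressed relative to vehicle-only wells. The test organism is a mutant strain from a panel with lesions in DNA repair or checkpoint genes.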

Assay [6] is described as follows: NCI Yeast Anticancer Drug Screen. Data for the mlh1 rad18 strain (AID 175). To be noted: S. cerevisiae mlh1 rad18 strain growth inhibition; at 50.0 µM; active compounds read high. Put shortly:
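Compound-treated yeast growth, normalised to vehicle controls. Strain bears defined DNA repair mutations.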

These results are taken from PubChem BioAssay (NCI).

The panel holds about 79,000 compounds, 15% with a hit somewhere; the sample as a whole holds those more often. A number with no mark means an inactive call. Activity calls are given as the source filed them. Cut-off read from the data, not from the text of the source: active = growth inhibition above about 70%; inactive = the rest. Where a SMILES comes first, the peptide text is derived from it. Bridges are numbered along the chain shown (N, C = ends). [ ]: non-standard residue; d: D form. The star is where a group is joined. PhAc = O=C(Cc1ccccc1)*

Turning to `O=C(O)c1ccccn1`, the growth inhibition in assay [1] is -37.6%; in assay [2], -3%; in assay [3] it was 33.8%; in assay [4], -6.1%; in assay [5] it was -3.85%; in assay [6] it was 30%.
For `COC1/C=C\OC2(C)Oc3c(C)c(O)c4c(O)c(c5c(c4c3C2=O)NC2(CCN(C)CC2)N=5)=NC(=O)/C(C)=C\C=C\C(C)C(O)C(C)C(O)C(C)C(OC(C)=O)C1C` (centres undefined), the growth inhibition in assay [1] is 2.85%; in assay [2] it was 3%; in assay [3], -1%; in assay [4], 10.3%; in assay [5] it was 7%; in assay [6], 3.25%.
As to `COc1ccc2c(c1)CCCN1Cc3cc(OC)c(OC)cc3CC21` (centres undefined), the growth inhibition was -29.7% in assay [1]; 8.65% in assay [2]; -33.8% in assay [3]; 14% in assay [4]; -1.1% in assay [5]; -3.9% in assay [6].
`O=c1c2ccccc2nc(-c2ccccc2)n1-c1cc(C(F)(F)F)cc(C(F)(F)F)c1`: the growth inhibition in assay [1] was -20.5%; in assay [2], -23%; in assay [3], 7.85%; in assay [4], 10.8%; in assay [5] it was 4%; in assay [6], 5.95%.
As to `Clc1ccc(C2ON=C(c3ccccc3)N2C23CC4CC(CC(C4)C2)C3)c(Cl)c1` (centres undefined), the growth inhibition is -18.9% in assay [1]; -26.4% in assay [2]; -12.4% in assay [3]; -48.6% in assay [4]; -21.4% in assay [5]; -21.5% in assay [6].
Take `CCOC(=O)c1ccc(OC)cc1`: the growth inhibition in assay [1] was -12.7%; in assay [2] it was -25.4%; in assay [3], -8.8%; in assay [4] it was 2.8%; in assay [5], -3.55%; in assay [6], -17.4%.
`CC1CC(C)OC(c2ccccc2)O1` (centres undefined): the growth inhibition in assay [1] is 19.1%; in assay [2], -1.5%; in assay [3], -2.7%; in assay [4] it was -20.1%; in assay [5] it was -5%; in assay [6], 19.7%.
Regarding `O=C(Cc1ccccc1)N[C@@H]1COC(=O)[C@@H]2CCCN2C(=O)[C@@H]2CCCN2C1=O` (PhAc-[dS]-Pro-Pro; ester 1-C), the growth inhibition in assay [1] is -33.4%; in assay [2] it was 5.85%; in assay [3] it was -17.2%; in assay [4], 27.4%; in assay [5] it was -1.7%; in assay [6], -8.95%.
For `CC1(C)CN(CCC#N)C(c2ccc([N+](=O)[O-])cc2)O1` (centres undefined), the growth inhibition in assay [1] was 2.95%; in assay [2] it was 3.3%; in assay [3] it was 8.1%; in assay [4] it was -9.4%; in assay [5], 14%; in assay [6] it was -14.8%.
With `O=C1c2ccccc2C(=O)C1(O)c1c[nH]c2ccccc12`, the growth inhibition in assay [1] was -1.55%; in assay [2], 12.1%; in assay [3], 4.25%; in assay [4] it was 6.85%; in assay [5], -18%; in assay [6] it was 23.6%.
As for `CC(C)(C)OC(=O)N/N=C\c1ccnc2ccccc12`, the growth inhibition is -8.1% in assay [1]; -8.75% in assay [2]; 3.2% in assay [3]; -15.7% in assay [4]; -6.5% in assay [5]; -1.95% in assay [6].
Consider `O=C(O)c1[nH]c(=O)[nH]c(=O)c1CN1CCCCC1`, for which the growth inhibition in assay [1] is -39.8%; in assay [2], -21.6%; in assay [3] it was -15.1%; in assay [4] it was -29.9%; in assay [5], -23.4%; in assay [6], -0.75%.
For the molecule `COc1c(Cl)c(Cl)c2ncc(Cl)cc2c1Cl`, the growth inhibition in assay [1] is -3.7%; in assay [2] it was -3.3%; in assay [3], -3.5%; in assay [4] it was -29.1%; in assay [5], 14.8%; in assay [6], -14.9%.
With `COc1cc(CCCO)ccc1O`, the growth inhibition in assay [1] was 0.85%; in assay [2], 13.8%; in assay [3] it was 0.25%; in assay [4], -48.1%; in assay [5] it was 9.1%; in assay [6], -4.1%.
For `OCCCCCCCCCCCO`, the growth inhibition in assay [1] is 16.9%; in assay [2], 2.3%; in assay [3], 4.35%; in assay [4] it was -15.5%; in assay [5], 12.6%; in assay [6], -19.9%.
Regarding `Cn1nc(-c2ccccc2)c(-c2ccccc2)c(C#N)c1=O`, the growth inhibition in assay [1] was 0.05%; in assay [2], -3.55%; in assay [3], 0.4%; in assay [4] it was -22.6%; in assay [5], -1.8%; in assay [6] it was 0.8%.
For `CS(=O)(=O)CC(O)(c1ccccc1)c1ccccc1`, the growth inhibition in assay [1] is -21.4%; in assay [2], -2.4%; in assay [3], 9.5%; in assay [4] it was -13.3%; in assay [5], 1.55%; in assay [6], 28.1%.
For `O=C1NC(N2CCOCC2)=N/C1=C\c1ccccc1O`, the growth inhibition in assay [1] was -1.3%; in assay [2], -26%; in assay [3], -7.8%; in assay [4] it was -8.65%; in assay [5] it was 16.1%; in assay [6] it was 81.2% (active).
Take `OCC(O)C(O)C(O)C(O)C(O)C(O)CO` (centres undefined): the growth inhibition is 1.8% in assay [1]; 3.65% in assay [2]; 7.35% in assay [3]; 5.75% in assay [4]; -1.2% in assay [5]; 3.35% in assay [6].
